SRC1 inh: SRC1 coactivator transcriptional activity inhibitors, primary screen, cell-based, luminescence; inhibition, % at 3.6 µM; AID 588354, 2011; HEK293 GAL4-SRC1 luciferase reporter; actives 0.12% (n = 360,000); Nuclear receptor coactivator 1 (Homo sapiens), Q15788;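 active means inhibition above the campaign mean plus 3 SD, with each screening campaign given its own cutoff, cut at about 60% in these data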;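 further: 0% = DMSO treated cells and 100% = gossypol at 36 µM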
NR2F2 inh: NR2F2 transcriptional activity inhibitors, primary screen, cell-based, luciferase reporter, HEK293T, luminescence | COUP transcription factor 2 (Homo sapiens), P24468 | HEK293T NGFI-A luciferase reporter | inhibition, % at 8.6 µM | actives 0.7% (n = 370,000);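 active means inhibition above a per-plate cutoff, mean inhibition of test wells between control levels plus 3 SD, cut at about 38% in these data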;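 further: cells cotransfected with COUP-TFII expression vector driving the NGFI-A reporter; 0% = median of COUP-TF2 test wells and 100% = reporter-only cells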
NR5A2 inv ag: LRH-1 (NR5A2) inverse agonists, primary screen, cell-based, luminescence, HEK293T, StAR-luciferase reporter; Nuclear receptor subfamily 5 group A member 2 (Homo sapiens), O00482; LRH-1 transfected, 24 h; inhibition, % at 3.6 µM; actives 0.13% (n = 360,000); AID 602396, 2012;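 active means inhibition above the mean inhibition of all tested compounds plus 3 SD, cut at about 73% in these data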;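 further: 0% = DMSO wells and 100% = reporter-only cells lacking LRH-1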
GalR3 antag: GalR3 antagonists in HEK293 cells, primary screen, cell-based, fluorescence readout; HEK293 GalR3-CNG cAMP membrane potential fluorescence; galR3 body fused to GalR1 C-terminus; inhibition, % at 3 µM; actives 0.44% (n = 360,000); Galanin receptor type 3 (Homo sapiens), O60755;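 active means inhibition above the screen-wide average plus 3 SD, cut at about 13% in these data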;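 further: forskolin and galanin both at EC90 stimulate the cells; cAMP rise reported by CNG channel membrane potential dye signal; 0% = forskolin plus galanin with DMSO and 100% = forskolin alone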
SRC2 inh: inhibition of GAL4-SRC2 driven luciferase reporter, primary screen, SRC2 inhibitor project, cell-based, luminescence; Nuclear receptor coactivator 2 (Homo sapiens), Q15596; HEK293 GAL4-SRC2 luciferase reporter; inhibition, % at 9 µM; actives 0.17% (n = 370,000); AID 651957, 2012;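 active means inhibition above the mean inhibition of all tested compounds plus 3 SD, set per campaign, cut at about 52% in these data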;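 further: 0% = DMSO treated cells and 100% = cells given Gossypol at 36 µM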
NCOA3 inh: SRC3 coactivator transcriptional activity inhibitors, primary screen, cell-based, luminescence. Nuclear receptor coactivator 3 (Homo sapiens), Q9Y6Q9. HEK293 GAL4-SRC3 luciferase reporter. inhibition, % at 3.6 µM. actives 0.17% (n = 360,000);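 active means inhibition above a per-campaign cutoff, the mean of all compounds plus 3 SD, cut at about 60% in these data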;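 further: 0% = DMSO-treated cells and 100% = gossypol-treated cells at 36 µM; higher means less SRC3-driven luciferase light from the GAL4 reporter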
GalR3 antag conf: GalR3 antagonist hit confirmation, cell-based, fluorescence, triplicate; shares compounds with GalR3 antag; HEK293 GalR3 CNG cAMP biosensor, membrane potential fluorescence; galR3 fused to GalR1 carboxy tail; challenged with forskolin and galanin at EC90; inhibition, % at 3 µM; actives 59% (n = 1,600); AID 652245, 2013;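 active means inhibition above the primary screen's cutoff, the mean inhibition of all screened compounds plus 3 SD, cut at about 13% in these data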;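 further: 0% = forskolin plus galanin and 100% = forskolin alone with DMSO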
HEK-CNG parental: nonspecific cAMP agonists in parental HEK-CNG cells, counter-screen for GalR3 antagonist project, cell-based, fluorescence, high throughput; shares compounds with GalR3 antag; HEK293-CNG parental cells, cAMP membrane potential fluorescence; normalised: DMSO wells 0%, forskolin wells 100%; activation, % at 3 µM; actives 10% (n = 1,600); in the data active means activation above about 1.3%
* marks the source's active call; other numbers are inactive results; · = no result shown. Hits are enriched below; roughly 1.1% of the tested compounds scored in any of these assays.

SMILES	SRC1 inh	NR2F2 inh	NR5A2 inv ag	GalR3 antag	SRC2 inh	NCOA3 inh	GalR3 antag conf	HEK-CNG parental
COC(=O)C1CN(C2CCCC2)CCS(=O)(=O)N1Cc1cn(Cc2ccc(Cl)cc2)nn1 (configuration not stated)	·	8	·	·	-7	·	·	·
COc1ccc(Cc2c(O)nc(SCC(=O)NC34CC5CC(CC(C5)C3)C4)[nH]c2=O)cc1	-9	10	0	-3	7	-9	4	0
COc1cc(NC(=O)c2ccccn2)ccc1NC(=O)c1ccccc1Cl	·	-15	·	·	·	·	·	·
O=C(Nc1ccccc1)c1nn(-c2cccc(C(F)(F)F)c2)ccc1=O	2	-2	-10	45*	7	6	50*	0
CC(C)n1nnnc1C1(C)CCCCC(=O)N1Cc1cccc(C(F)(F)F)c1 (configuration not stated)	·	-7	·	·	7	·	·	·
Cc1ccc(CNC(=O)OC(C)(C)C)c(/C=C/S(=O)(=O)NC2CCCC2)c1	·	-10	·	·	-6	·	·	·
CCOc1ccc(-n2c(SCc3ccc([N+](=O)[O-])cc3)nnc2-c2ccccc2)cc1	5	-2	-12	70*	-1	-5	72*	1.3*
CC(C)C(=O)NC(c1cccc([N+](=O)[O-])c1)c1c(O)ccc2ccccc12 (configuration not stated)	-32	0	-22	16*	-29	-17	-5	1
CCOCCCNC(=O)C1CCC(CNS(=O)(=O)c2ccc(OC)cc2)CC1 (configuration not stated)	-19	0	1	14*	16	10	42*	1.9*
Clc1ccc([C@H]2OC[C@@]3(CNC4CCCCC4)CS[C@H](c4ccc(Cl)cc4)N23)cc1	·	-15	·	·	16	·	·	·
COc1ccccc1-c1nnc2n1N=C(c1ccc3c(c1)OCO3)CS2	·	-80	·	·	14	·	·	·
Cc1cc(NC(=O)/C=C/c2ccccc2)c(C(C)C)cc1O	-15	4	-3	19*	-27	9	23*	0
O=C(Nc1ccc(CN2CCS(=O)(=O)CC2)cc1)c1ccc(F)cc1	-15	11	-5	-1	-14	-15	·	·
COc1cccc(-n2c(C)c(C(C)=O)c(C(C)=O)c2C)c1	-10	0	-4	15*	11	26	4	0
Cc1ccc(-c2nc3cc(N)ccc3o2)cc1Br	-126	-14	-64	-7	-22	-118	·	·
O=C(OC12CCCN(C1)/C(=C/c1ccncc1)C2)c1ccc(F)cc1 (configuration not stated)	·	24	·	·	27	·	·	·
COc1cc(C2NC(=O)NC(C)=C2C(=O)OCc2ccc(C)cc2)cc(OC)c1O (configuration not stated)	-23	9	-2	15*	-15	21	14*	0
Cc1sc(NC(=O)c2ccco2)c(C(c2cccnc2)N2CCN(CCO)CC2)c1C (configuration not stated)	-1	7	-3	-7	-15	-3	·	·
Cc1ccc(C2C3=C(CC(C)(C)CC3=O)N=C3c4ccccc4C(=O)C32)cc1 (configuration not stated)	10	8	15	15*	3	6	31*	0
COc1ccc(C(=O)Nc2ccccc2C(=O)NC(Cc2ccc(O)cc2)C(=O)NNC(=O)c2ccccc2)cc1 (configuration not stated)	-21	-6	-6	13*	-42	-4	6	0
CC(C)(C)NCC(O)Cn1cc(C=O)c2ccccc21 (configuration not stated)	-9	-38	8	14*	0	4	36*	0
COc1cc(C(=O)N/N=C/c2sccc2C)cc(OC)c1OC	-15	-53	26	14*	25	25	9	1.8*
CC(C)CN1C(=O)[C@@]2(CC(=O)N(C)C2c2ccccc2)c2cc(-n3cc(CO)nn3)ccc21 (some centres not stated)	·	-15	·	·	6	·	·	·
Cn1nc(CC(=O)N2CCN(c3ccccc3)CC2)c2ccccc2c1=O	-3	8	-7	0	-1	4	·	·
O=C(CCCCl)Oc1ccc2cc(-c3ccc4ccccc4n3)c(=O)oc2c1	-1	-7	-10	14*	10	-14	13*	0
SMILES	SRC1 inh	NR2F2 inh	NR5A2 inv ag	GalR3 antag	SRC2 inh	NCOA3 inh	GalR3 antag conf	HEK-CNG parental
CCCC(=O)OC12CCCN(C1)/C(=C/c1ccc(Cl)cc1)C2 (configuration not stated)	·	17	·	·	-11	·	·	·
CN(C)C(=O)NCCCC#Cc1ccccc1	·	-4	·	·	-6	·	·	·
O=C(Nc1ccc(-c2nc3ccccc3o2)cc1)c1cc(-n2cnnc2)ccc1Cl	12	34	17	-8	5	-4	·	·
CN(C(=O)c1ccc2c(c1)SC1=NS(=O)(=O)CCN12)C(c1ccccc1)c1ccccc1	7	-11	-3	31*	2	6	30*	0
O=C(O[C@H]1CC[C@@]23CCCN2C(=O)CCC[C@H]3C1)N1CCOCC1	·	-4	·	·	·	·	·	·
c1ccc(CN2CCC(Nc3ncnc4sccc34)CC2)cc1	17	1	-1	3	-3	15	·	·
O=C(OCCN1CCN(C2CN(Cc3cn(Cc4ccccc4Cl)nn3)S(=O)(=O)C2)CC1)c1cc2ccccc2o1 (configuration not stated)	·	-12	·	·	7	·	·	·
FC(F)(F)c1cc(C(F)(F)F)c2ccc(N3CCN(c4ccc(Cl)cc4)CC3)nc2n1	-6	-15	4	-1	-9	-7	·	·
CCc1nc(CN2CCCC(C(=O)c3ccc4c5c(cccc35)CC4)C2)c(C)[nH]1 (configuration not stated)	-2	28	-4	-7	27	11	·	·
COc1ccc(-c2cc(C(=O)Nc3ccc(C)c(C)c3)no2)cc1	-1	-10	-12	5	-10	-24	·	·
